Test results: PubChem BioAssay (Tox21)
“And” between values parts separate entries of the source, which are not always exact repeats. Equal entries are not always repeated. Inconclusive results are not listed. Entries that show only a call come without a potency. Where a structure was tested more than once in an assay, its records may differ in their call. The source made the active and inactive calls. Calls come from the whole dose curve; as a rule, active = well fitted inhibition curve with a large enough effect in the repeat runs; inconclusive = weak or mixed curves; inactive = no such curve, though single readings can be large or run the other way.

Target: Cytochrome P450 2D6 (Homo sapiens) (UniProt P10635)
Sequence (P10635 whole entry, looked up): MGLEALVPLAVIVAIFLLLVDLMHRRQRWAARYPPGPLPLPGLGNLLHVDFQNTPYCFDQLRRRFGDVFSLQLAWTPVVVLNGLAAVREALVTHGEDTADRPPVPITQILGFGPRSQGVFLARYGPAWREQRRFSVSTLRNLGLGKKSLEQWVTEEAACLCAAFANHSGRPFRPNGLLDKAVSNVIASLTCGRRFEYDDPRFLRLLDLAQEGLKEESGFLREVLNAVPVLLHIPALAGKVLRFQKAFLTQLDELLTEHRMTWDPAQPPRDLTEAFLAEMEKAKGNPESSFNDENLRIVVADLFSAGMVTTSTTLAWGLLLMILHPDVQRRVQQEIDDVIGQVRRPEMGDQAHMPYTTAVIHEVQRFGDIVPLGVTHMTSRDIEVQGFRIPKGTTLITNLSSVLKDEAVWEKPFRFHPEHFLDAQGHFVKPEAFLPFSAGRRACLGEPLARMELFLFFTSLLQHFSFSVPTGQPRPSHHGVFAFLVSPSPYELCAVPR
Assay: Cytochrome P450 Family 2 Subfamily D Member 6 (CYP2D6) small molecule antagonists: luciferase reporter qHTS assay (AID 1671196); note: nearly all actives have a fitted effect of over 50% in size
Conditions: P450-Glo CYP2D6 enzyme assay, luciferin luminescence, 1 h; series mostly up to 115 µM; activity change, negative = inhibition: at the top concentration
Text: U.S. Tox21 Program National Center for Advancing Translational Sciences [NCATS] U.S. Environmental Protection Agency [EPA] National Institutes of Environmental Health Sciences [NIEHS] National Toxicology Program [NTP] U.S. Food and Drug Administration [FDA] Tox21 Assay Overview: Cytochrome P450 (CYP) enzymes are membrane-bound hemeproteins that play a key role in metabolism of drugs and xenobiotics. Evaluation of the effect of chemicals on CYP isozymes is useful to minimize the adverse drug reactions and toxicities in drug development process. Tox21 chemicals were tested for their effect on CYP enzyme activities by using P450-Glo (TM) screening systems (Promega Corporation, Madison, WI). These systems provide a luminescent method containing proluciferin substrates and are converted to luciferin products by CYP isozymes. The luciferin products formed are detected with a luciferin detection reagent, and the amount of light produced is proportional to CYP activity. P450-Glo (TM) CYP2D6 screening system (Catalog. No. V9890) was used to detect the compounds that interfere in CYP2D6 activity.
Tox21 Assay Protocol Summary: Two ul of enzyme-substrate mix was dispensed into medium binding white/solid 1536-well plates (Greiner Bio-One North America Inc., Monroe, NC) using a BioRaptr Flying Reagent Dispenser (FRD, Beckman Coulter, Brea, CA). […] The assay plates were incubated at room temperature for 10 min. Then 2 ul of NADPH regeneration solution was added to each well of the assay plates using an FRD and incubated at room temperature for 1 h. The reaction was stopped by adding 4 ul of detection reagent using an FRD and after 20 min incubation at room temperature the luminescence signal was measured using a ViewLux plate reader (Perkin Elmer, Shelton, CT). Data were expressed as relative luminescence units.
Potency is the fitted concentration of half-maximal effect.

Row | Structure (SMILES) | Potency | activity change, negative = inhibition
1 | COCN(COC)c1nc(N(COC)COC)nc(N(COC)COC)n1 | inactive | 
2 | O=C(c1ccccc1)c1ccc(O)c(O)c1O | 63.8 µM (active) | 
3 | O=[N+]([O-])c1cc(C(F)(F)F)ccc1Cl | inactive | 
4 | CC(COCC(C)OC(=O)c1ccccc1)OC(=O)c1ccccc1 (stereo not given) | inactive | 
5 | Cc1cc(C)cc(O)c1 | inactive | 
6 | CCCOCC(C)O (stereo not given) | inactive | 
7 | COC(=O)OC | inactive | 
8 | O=[N+]([O-])c1ccccc1C(F)(F)F | inactive | 
9 | OB(O)O | inactive | 
10 | CC(C)c1ccc(C(C)C)cc1 | inactive | 
11 | CO[Si](CCCNCCN)(OC)OC | inactive | 
12 | CCCOC(=O)NCCCN(C)C | inactive and 35.6 µM (active) | 
13 | CCCCCCCCC(=O)O | 34.4 µM (active) and inactive | 
14 | C=CC(C)(C)C | inactive | 
15 | OC[C@H]1O[C@@H](Oc2ccc(O)cc2)[C@H](O)[C@@H](O)[C@@H]1O |  | -4.58% (inactive)
16 | C[n+]1ccn(CCO)c1 |  | -27.6% (inactive)
17 | CCc1cccc(O)c1 | inactive | 
18 | OC1CCCCC1 | inactive | 
19 | O=Cc1ccc(CO)o1 | inactive | 
20 | CC/C=C(\C(=O)N[C@@H]1C(=O)N2C(C(=O)OCOC(=O)C(C)(C)C)=C(COC(N)=O)CS[C@H]12)c1csc(N)n1 |  | -13.5% [at 53 µM] (inactive)

Row | Structure (SMILES) | Potency | activity change, negative = inhibition
21 | O=C1O[C@H]([C@H](O)CO)C(O)=C1O | inactive | 
22 | CC(C=O)Cc1ccc(C(C)(C)C)cc1 (stereo not given) | inactive | 
23 | COC(=O)/C=C\C(=O)OC | inactive | 
24 | CC(=O)OC(C)(C)C1CC=C(C)CC1 (stereo not given) |  | -5.7% (inactive)
25 | CCCCC(CC)COC(=O)c1ccc(C(=O)OCC(CC)CCCC)cc1 (stereo not given) | inactive | 
26 | O=C(O)Cc1c[nH]c2ccccc12 | inactive | 
27 | CC(=O)OCc1ccc2c(c1)OCO2 |  | -19.4% (inactive)
28 | CCCCCC(C)=O | inactive | 
29 | NC(=O)c1ncn([C@@H]2O[C@H](CO)[C@@H](O)[C@H]2O)n1 | inactive | 
30 | COC(=O)CCCCC(=O)OC | inactive | 
31 | CCCCCNCCCCC | 36.4 µM (active) | 
32 | CS(=O)(=O)c1ccc(Cl)cc1 | inactive | 
33 | NC(=O)NC(N)=O | inactive | 
34 | OCC(CO)(CO)CO | inactive | 
35 | COc1cc(NC(=O)CC(C)=O)c(OC)cc1Cl | 79.6 µM (active) | 
36 | Cc1cc(C)c(O)c(C)c1 | inactive | 
37 | Cc1ccccc1Cl | inactive | 
38 | CN=C(NC#N)NCCSCc1nc[nH]c1C | 31.4 µM (active) and 15.5 µM (active) | 
39 | CCCCCCC(=O)O | inactive | 
40 | CC(C)(CO)CO | inactive | 
